Measured values published in the supplement of paper PMC13380429.

These compounds were tested on Vero E6 infected with SARS-CoV-2 (assay: morphology score (similarity to uninfected cells); higher = more like uninfected cells). Conditions: 24 h.

SMILES	morphology score
Cc1ccccc1C(c1ccccc1C)N1C2CCC1CC(O)(c1ccccc1)C2 (stereo not given) (10 µM)	0.307
CC[C@@H](CO)NC(=O)[C@@H]1C=C2c3cccc4[nH]cc(c34)C[C@H]2N(C)C1 [methylergometrine] (10 µM)	0.112
CN1C(=O)N(C)C2C1N(C)C(=O)N2C (stereo not given) [mebicar] (10 µM)	0.0884
C[N+]1(C)CCCC(OC(=O)C(O)(c2ccccc2)c2ccccc2)C1 (stereo not given) [mepenzolate] (10 µM)	0.047
CC(=O)SC[C@@H](Cc1ccccc1)C(=O)NCC(=O)OCc1ccccc1 (racemic) [racecadotril] (10 µM)	0.0461
CC(Cc1ccccc1)(NC(=O)CN)c1ccccc1 (stereo not given) [remacemide] (10 µM)	-0.124
CC(=O)Oc1ccccc1C(=O)O [aspirin] (10 µM)	-0.027
NCc1ccc(S(N)(=O)=O)cc1 [mafenide] (10 µM)	0.136
C[N+](C)(CCOc1ccccc1)Cc1ccccc1 [bephenium-hydroxynaphthoate] (10 µM)	0.171
CCOC(=O)c1ccc(OC(=O)CCCCCNC(=N)N)cc1 [gabexate] (10 µM)	0.0775
COc1ccccc1N1CCN(CC(O)COc2cc(OC)c(OC)c(OC)c2)CC1 (stereo not given) [enciprazine] (10 µM)	0.0687
CCOC(=O)COc1ccc2c(=O)cc(-c3ccccc3)oc2c1 [efloxate] (10 µM)	0.19
CCOC(=O)Nc1ccc2c(c1)N(C(=O)CCN1CCOCC1)c1ccccc1S2 [moracizine] (10 µM)	0.154
CC(C)N(CCCNC(=O)Nc1ccc(C(C)(C)C)cc1)C[C@H]1O[C@@H](n2cc(Br)c3c(N)ncnc32)[C@H](O)[C@@H]1O (10 µM)	-0.0211
O=C(O)[C@H](O)c1ccccc1 [mandelic-acid] (10 µM)	-0.0448
CCOC(=O)Nc1nc2ccccc2[nH]1 [lobendazole] (10 µM)	0.0965
O=C(NS(=O)(=O)c1ccc(Br)s1)c1ccc(Cl)cc1Cl [tasisulam] (10 µM)	0.161
N=C(N)c1ccc(/N=N/Nc2ccc(C(=N)N)cc2)cc1 [diminazene-aceturate] (10 µM)	0.318

SMILES	morphology score
COc1ccccc1N1CCN(CCN2C(=O)CC3(CCCC3)CC2=O)CC1 (10 µM)	-0.291
O=C(CNC(=O)c1ccc(Cl)cc1)NO [benurestat] (10 µM)	0.153
Cc1ccccc1-n1c(Cn2nc(-c3cccc(O)c3)c3c(N)ncnc32)nc2cccc(C)c2c1=O (10 µM)	0.0603
N[C@H]1CCN(O)C1=O (10 µM)	0.0281
CCOC(=O)/C=C(C)/C=C/C=C(C)/C=C/c1c(C)cc(OC)c(C)c1C [etretinate] (10 µM)	-0.112
Cc1nc2ccc(-n3ncc(C(=O)c4cc5ccccc5[nH]4)c3N)cc2[nH]1 (0.833333 µM)	0.131
CCOC(=O)[C@H](CCc1ccccc1)N[C@@H](C)C(=O)N1[C@H](C(=O)O)C[C@@H]2CCC[C@@H]21 [ramipril] (10 µM)	0.0476
Cc1ccc(-c2c(-c3nn(C)c4ncnc(N5CC[C@H](N6CCCCC6)C5)c34)cnn2C)cc1 (10 µM)	0.14
COCCCOc1ccnc(C[S+]([O-])c2nc3ccccc3[nH]2)c1C (stereo not given) [rabeprazole] (10 µM)	0.00912
Ic1cc(-c2ccccc2)ncn1 [4-iodo-6-phenylpyrimidine] (10 µM)	0.254
Cn1cc(CCn2cnc(-c3cnn(C)c3)c2-c2ccc(C#N)cc2)cn1 (10 µM)	0.0344
CC(C)(Oc1ccc(Cl)cc1)C(=O)N1CSCC1C(=O)O (stereo not given) [timofibrate] (10 µM)	0.0255
O=C(Nc1cccc2cccnc12)c1ccc(N2C(=O)[C@@H]3[C@H](C2=O)[C@H]2C=C[C@@H]3C2)cc1 (10 µM)	0.00174
CCCNC(=O)N1N=C(c2ccc(N)cc2)c2cc3c(cc2C1C)OCO3 (stereo not given) (10 µM)	0.256
NC[C@H]1O[C@H](O[C@H]2[C@H](O[C@@H]3O[C@H](CO)[C@@H](O)[C@H]3O)[C@@H](O)[C@H](N)C[C@@H]2N)[C@H](N)[C@@H](O)[C@@H]1O [ribostamycin-sulfate] (10 µM)	0.199
CC(COc1ccccc1Cc1ccccc1)N1CCCCC1 (stereo not given) [benproperine] (10 µM)	0.214
CN1CCN(S(=O)(=O)c2ccc(-c3cnc(N)c(C(=O)Nc4cccnc4)n3)cc2)CC1 (0.833333 µM)	0.224
